An excerpt weighted towards active compounds, which were near 4% of everything screened.
Mtb FBA inh – inhibitors of M. tuberculosis fructose-bisphosphate aldolase; purified M. tuberculosis FBA, fluorescence read-out; AID 588726; hit rate 2.3% among 360,000; inhibition, % at 1 µM; in the data active = inhibition above about 27%;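 also: 0% = vehicle and 100% = reference inhibitor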
Mtb betalactam – beta-lactam sensitization of Mtb H37Rv; inhibition, % at 25 µM; hit rate 0.27% among 330,000; M. tuberculosis H37Rv growth with meropenem, percent inhibition; call rule not given here;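 also: growth measured after seven days incubation then overnight dye step; 0% = bacteria only wells and 100% = bacteria with antibiotic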
Mtb UGM inh – Mtb UDP-galactopyranose mutase inhibition | P9WIQ1 | purified UGM, fluorescence polarization probe displacement | inhibition, % at 10 µM | hit rate 0.06% among 320,000 | AID 504406; in the data active = inhibition above about 10%, passing the limit was not always enough
RecA intein inh – inhibitors of M. tuberculosis RecA intein splicing; P9WHJ3; cell-free RecA intein splicing, fluorescence; inhibition, % (test concentration not listed); hit rate 0.75% among 290,000; in the data active = inhibition above about 30%;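 also: 0% = vehicle wells and 100% = reference inhibitor control wells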
GDH-TPI inh – counter-screen for M. tuberculosis FBA inhibitors: GDH-TPI coupled enzymes; GDH-TPI coupled enzyme counterscreen, NADH absorbance; inhibition, % at 4.8 µM; hit rate 1.2% among 360,000; AID 588335; in the data active = inhibition above about 30%;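 also: 0% = DMSO wells and 100% = wells lacking the enzyme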
Rv3671c protease – inhibitors of M. tuberculosis serine protease Rv3671c. inhibition, % at 5.96 µM. P9WHR9. hit rate 0.048% among 320,000; in the data active = inhibition above about 38%;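 also: extracellular domain of Rv3671c used as enzyme; 0% = enzyme with DMSO and 100% = no enzyme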
Target sequence (P9WHR9 whole entry, looked up, the tested form may be a part): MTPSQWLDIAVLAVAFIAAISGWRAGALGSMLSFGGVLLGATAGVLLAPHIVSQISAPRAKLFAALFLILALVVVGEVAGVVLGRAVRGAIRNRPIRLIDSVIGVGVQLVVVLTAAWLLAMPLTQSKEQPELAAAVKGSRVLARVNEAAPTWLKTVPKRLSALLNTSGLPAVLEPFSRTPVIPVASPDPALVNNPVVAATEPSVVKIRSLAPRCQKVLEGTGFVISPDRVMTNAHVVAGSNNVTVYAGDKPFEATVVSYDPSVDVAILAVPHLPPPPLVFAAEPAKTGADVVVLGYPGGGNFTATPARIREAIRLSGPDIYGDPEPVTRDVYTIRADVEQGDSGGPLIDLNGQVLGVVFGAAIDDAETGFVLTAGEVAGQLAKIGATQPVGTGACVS
Active calls of the source: *; nt = not tested or not shown; + = active, no number.

SMILES	Mtb FBA inh	Mtb betalactam	Mtb UGM inh	RecA intein inh	GDH-TPI inh	Rv3671c protease
C/C(CC(=O)Nc1cccnc1)=N\NC(=O)C(=O)NC(C)C	-0.7	-2.5	0.7	-1.5	-6.1	0.6
Oc1c(C(Nc2nccs2)c2ccc(C(F)(F)F)cc2)ccc2cccnc12 (stereo unspecified)	123.6*	nt	nt	5.1	7.6	nt
NC(=S)N/N=C/c1ccccc1OCc1cccc(Cl)c1	-0.8	16.1	-1.9	-2.4	41.2*	-1.7
Cc1cc(C)nc(N/N=C/c2ccco2)n1	-2.4	-1.7	0.6	-5.7	31.5*	-2.6
O=C1CCCC2=C1C(c1ccc(O)cc1)c1c(ccc3ccccc13)N2 (stereo unspecified)	160.3*	0.8	-0.9	-82.8	4.4	4.4
CCc1cc(=O)oc2c3c(cc(OCC(=O)NCCCC(=O)O)c12)OC(C)(C)CC3	+	-1.6	1.5	-0.5	11.3	7.4
CCOc1ccc(S(=O)(=O)N2CCN(C(=O)CN3C(=O)NC(C)(C)C3=O)CC2)cc1	-0.1	2.9	-2.2	nt	-1.1	-1.0
CCCCCc1cc(=O)oc2c(C(CCN3CCCC(C)C3)c3ccc(N(C)C)cc3)c(OC)cc(OC)c12 (stereo unspecified)	3.4	100.4	2.2	30.9*	-1.8	-5.2
CCC(C)Sc1cc(C)c(C#N)c2nc3ccccc3n12 (stereo unspecified)	-3.1	3.4	-0.3	-61.1	7.4	-2.5
Nc1ccc(C(=O)N/N=C\c2ccc(OC(=O)c3ccccc3Cl)cc2)cc1	-0.9	5.4	2.0	-3.1	14.6	4.2
Cc1cc(C)nc(N/N=C/c2ccc(N3CCOCC3)cc2)n1	-0.3	-7.4	-0.7	-16.6	35.3*	1.5
Cc1cc(=O)c(C(=O)Nc2cccc(C(=O)NC3CC3)c2)nn1-c1ccccc1	-2.4	nt	nt	nt	9.7	nt
O=C(O)CSCC(=O)Nc1ccc(-c2nc3ccccc3s2)cc1	115.9*	-2.6	1.3	-6.6	23.4	-7.1
N#CC1=C(N)Oc2n[nH]c(-c3cccs3)c2C1c1ccncc1 (stereo unspecified)	-1.4	-3.5	1.8	59.9*	13.4	-6.8
COc1ccc(CCCNC(=O)C2(C)Cc3c(-c4ccc5c(c4)OCO5)ccnc3O2)cc1 (stereo unspecified)	19.6	nt	nt	nt	4.5	nt
COc1ccc2nc(NC(=O)c3c(C)noc3C)sc2c1	7.7	22.2	0.1	nt	18.8	0.0
CCCOC(=O)c1ccc(-c2ccc(C=O)o2)cc1	5.5	-8.3	nt	0.4	36.2*	-14.6
Cn1c(=O)c(=O)n(C)c2cc(N3CCOCC3)c(NS(=O)(=O)c3ccc(Br)cc3)cc21	-0.1	0.4	-1.5	-5.5	15.2	-8.0
COc1cc(/C=N/N2C(=O)C3C4c5ccccc5C(c5ccccc54)C3C2=O)ccc1O (stereo unspecified)	0.6	1.1	2.5	0.9	34.1*	-37.2
COCCN(C(=O)COC(=O)CCC(=O)c1ccc(Cl)cc1)c1c(N)n(Cc2ccccc2)c(=O)[nH]c1=O	0.1	-11.4	-1.3	2.7	5.3	-4.4
O=C(O)c1cccc(N/N=C(\N=Nc2ccccc2)c2ccccc2)c1	1.1	87.6	-0.4	40.7*	5.8	18.8
COCc1[nH]nc2c1C(c1ccccc1OC)C(C#N)=C(N)O2 (stereo unspecified)	1.6	0.4	2.3	61.7*	-2.0	-1.1
CCN(C(=O)COC(=O)c1ccccc1NCc1ccco1)c1c(N)n(Cc2ccccc2)c(=O)[nH]c1=O	142.3*	nt	nt	nt	-4.2	nt
O=C(O)c1ccc(/C=N/Nc2ccc(C(F)(F)F)cn2)cc1	-0.3	nt	nt	-3.1	38.1*	nt
O=C(COC(=O)Cc1c(F)cccc1Cl)NC1CCS(=O)(=O)C1 (stereo unspecified)	1.9	-1.5	-1.9	1.7	7.7	0.9
SMILES	Mtb FBA inh	Mtb betalactam	Mtb UGM inh	RecA intein inh	GDH-TPI inh	Rv3671c protease
COc1ccccc1CNC(=O)COc1cc2c(c3oc(=O)cc(C)c13)CCC(C)(C)O2	188.8*	-5.8	0.4	8.3	5.6	-21.8
Cc1cc(C)cc(C(=O)N(Cc2ccco2)c2c(N)n(Cc3ccccc3)c(=O)[nH]c2=O)c1	2.2	1.1	1.6	nt	-3.2	-11.5
COCCNc1nc2c(c(=O)[nH]c(=O)n2C)n1CCCc1ccccc1	-0.2	-1.4	-1.4	-0.7	-2.9	-3.0
COc1ccc2c(COC(=O)CCS(=O)(=O)c3ccccc3)cc(=O)oc2c1	133.7*	-11.8	-1.6	-4.3	-0.6	-15.6
CC1(c2nnc(-c3ccncc3)o2)CC(c2cccc(Cl)c2)=NO1 (stereo unspecified)	1.2	97.9	-1.7	-1.3	7.9	-3.9
CCC(=O)N1c2ccccc2NC2=C(C(=O)CCC2)C1c1ccccc1 (stereo unspecified)	2.6	8.1	1.2	0.3	24.5	-6.6
CCOc1ccc(CNC(=S)N/N=C/c2ccc(OC)c(OC)c2)cc1	-1.8	11.4	nt	-3.7	42.2*	-0.7
COc1ccc(CS(=O)(=O)CC(C)(O)c2ccccc2Cl)cc1 (stereo unspecified)	0.4	25.4	-1.1	-2.5	4.6	0.3
CCOC(=O)C(/C=C(\C#N)C(=O)OCC)=C(/N)N1CCN(c2ccc(OC)cc2)CC1	-1.2	-8.1	-2.1	1.0	57.0*	-1.2

From PubChem BioAssay
